High-throughput results (PubChem BioAssay)
Y pestis TopoI – blocks Yersinia pestis topoisomerase I activity | Y. pestis Topo-I cleavage product accumulation, plate reader | 360,000 tested, 0.064% active | activity, % at 10 µM; in the data active = activity above about 50%, passing the limit was not always enough; inconclusive = no clear call, values can overlap the other calls
FadD28 FP inh – inhibitors of Mycobacterium tuberculosis FadD28 bisubstrate binding; 360,000 tested, 0.22% active; inhibition, % at 12.5 µM; FadD28 bisubstrate probe binding, fluorescence polarization; AID 588549; in the data active = inhibition above about 8.5%, passing the limit was not always enough; inconclusive = no clear call, values can overlap the other calls
PfHsp40 yeast – rescue of PfHsp40-mediated yeast toxicity | 340,000 tested, 0.68% active | growth rescue, % at 12.5 µM | S. cerevisiae expressing PfHsp40, growth rescue, ATP luminescence; in the data active = growth rescue above about 28%, passing the limit was not always enough; inconclusive = no clear call, values can overlap the other calls;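 note: yeast W303a lacking pdr1 and pdr3 grown in galactose medium; growth measured after three days at 30 °C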
Mtb BioA inh – blocks M. tuberculosis BioA enzyme activity; AID 602481; 360,000 tested, 0.096% active; inhibition, % at 9.99 µM; purified M. tuberculosis BioA enzyme, plate reader; in the data active = inhibition above about 40%; inconclusive = no clear call, values can overlap the other calls
PrP 5UTR inh – suppresses PrP 5' UTR mRNA reporter expression; inhibition, % (test concentration not listed); AID 488862; 340,000 tested, 0.35% active; cell-based PrP 5' UTR mRNA reporter, plate reader; in the data active = inhibition above about 52%
PrP UTR cherry – prion 5' UTR mRNA inhibition, cherry-pick retest. AID 504592. cell-based prion protein 5' UTR reporter, plate reader. 1,100 tested, 48% active. inhibition, % at 2.5 µM. shares compounds with PrP 5UTR inh; in the data active = inhibition above about 54%; inconclusive = no clear call, values can overlap the other calls
Hits are given with their value; i = inactive; ? = inconclusive; nt = no result shown. The list is not random: actives were taken first. Their share in the collection is about 1.1%.

SMILES | Y pestis TopoI | FadD28 FP inh | PfHsp40 yeast | Mtb BioA inh | PrP 5UTR inh | PrP UTR cherry
CC(=O)Nc1ccc2c(c1)C(=O)N(C)[C@@H]1CC[C@@H](CC(=O)NCc3ccccc3Cl)O[C@H]1CO2 | nt | nt | nt | i | nt | nt
Cn1cnc2nc[nH]c2c1=O | i | i | i | i | 54.7 | i
CC(C)NC(=O)N[C@@H]1CC[C@@H](CCn2cc(-c3ccccc3)nn2)O[C@@H]1CO | nt | nt | nt | i | nt | nt
O=C(NC1Cc2ccccc2C1)[C@H]1[C@H](CO)[C@H]2Cn3c(cccc3=O)[C@H]2N1C(=O)c1ccccn1 | nt | nt | nt | i | nt | nt
CC(Sc1cnc2ccccc2n1)C(=O)O (configuration not stated) | i | i | i | i | i | nt
ON=Cc1ccnc2ccccc12 | i | i | nt | i | nt | nt
O=C(C[C@H]1CC[C@H]2[C@@H](COC[C@H](O)CN2C(=O)c2ccccn2)O1)NC1CCC1 | nt | nt | nt | i | nt | nt
COc1ccc(NC(=O)Nc2ccc3c(c2)C(=O)N([C@H](C)CO)C[C@H](C)[C@H](CN(C)Cc2ccncc2)O3)cc1 | nt | nt | nt | i | nt | nt
Cc1cccc(C(=O)O/N=C(\N)c2ccccn2)c1 | i | i | i | i | 56 | 75
CN(C(=O)OC(C)(C)C)c1ccc(-c2nc3ccccc3s2)cc1 | i | i | i | i | 90 | 88
CSc1ccc(CN(C)C(C)C(=O)Nc2ccc(F)c(F)c2F)cc1 (configuration not stated) | i | i | i | nt | 53.2 | i
Cc1ccc(Sc2cnc3ccccc3n2)cc1 | i | i | i | i | 88 | i
COC(=O)C1C(=O)C=C(Nc2ccc(F)cc2F)CC1c1ccc(OC)cc1 (configuration not stated) | i | i | i | i | i | nt
COc1c(C=O)c2c(c(OC)c1OC)-c1ccc(OC)c(=O)cc1C(NC(C)=O)CC2 (configuration not stated) | i | i | i | nt | 58.3 | 86.2
O=C(C[C@H]1CC[C@H]2[C@@H](COC[C@H](O)CN2Cc2cccc(Cl)c2)O1)Nc1nccs1 | nt | nt | nt | i | nt | nt
Cc1ccc(-n2cccn2)c(CN2CCCC(CNC(=O)c3ccc(F)cc3)C2)c1 (configuration not stated) | i | i | i | i | 80.0 | i
CCS(=O)(=O)Nc1ccc2c(c1)C(=O)N(C)C[C@H](OC)[C@H](C)CN(C(=O)CN(C)C)[C@H](C)CO2 | nt | nt | nt | i | nt | nt
O=C(NNC(=O)c1ccc(Cl)c(Cl)c1)c1cccnc1 | i | i | i | i | i | nt
Cc1cc(C=C2C(=O)c3ccccc3C2=O)c(C)n1-c1ccccc1 | i | i | i | i | 75 | 62
C[C@H]1CN([C@@H](C)CO)C(=O)c2ccccc2-c2ccccc2CO[C@@H]1CN(C)C(=O)C1CC1 | nt | nt | nt | i | nt | nt
CCOC(=O)C1(CCc2ccccc2)CCN(C(=O)CCn2cncn2)CC1 | i | i | i | nt | 80.5 | i
O=C(O)c1cc(S(=O)(=O)N2CCOCC2)c(Sc2ccccn2)cc1Sc1ccccn1 | i | i | i | nt | 69 | i
O=C(c1ccccc1)N1C[C@@H]2[C@H](c3ccccc31)[C@@H](CO)N2C(=O)c1ccccn1 | nt | nt | nt | i | nt | nt
Cc1nc2cc(C)c(C)cc2s1 | i | i | i | nt | i | nt
Clc1ccccc1N=Nc1ccccn1 | i | i | i | nt | 68 | i
SMILES | Y pestis TopoI | FadD28 FP inh | PfHsp40 yeast | Mtb BioA inh | PrP 5UTR inh | PrP UTR cherry
CC(C)c1ccc(-c2nc3ccccc3s2)cc1 | i | i | i | nt | 85 | 85
Cc1noc(C)c1S(=O)(=O)N(C)C[C@@H]1Oc2ccc(NC(=O)Cn3cnnn3)cc2CC(=O)N([C@H](C)CO)C[C@@H]1C | nt | nt | nt | i | nt | nt
C/C=C/COC(=O)c1[nH]c2c(c1C)C(=O)CC(c1ccco1)C2 (configuration not stated) | i | i | i | i | 62 | 85
COc1cc(NC(=O)c2cccs2)c(C(=O)OCC(=O)c2cc(C)n(-c3ccccc3)c2C)cc1OC | i | i | i | i | 70.9 | 73.2
C=C(C1=CCN(S(=O)C(C)(C)C)[C@@H]1CCO)c1ccccc1 (some centres not stated) | i | i | i | i | 59 | i
CCNC(=O)C[C@H]1CC[C@@H]2[C@H](COc3ccc(NC(=O)c4ccc(C(F)(F)F)cc4)cc3C(=O)N2C)O1 | nt | nt | nt | i | nt | nt
CN(C)CCNCCCNc1c2ccccc2nc2cccc([N+](=O)[O-])c12 | i | i | i | nt | 95 | 98
COCC(=O)N1CCCCN2[C@H](CO)[C@H](c3ccc(-c4cccc(C)c4)cc3)[C@H]2C1 | nt | nt | nt | i | nt | nt
O=C(NN1C(=O)C2C3C=CC(C4CC34)C2C1=O)c1ccc(Br)cc1 (configuration not stated) | i | i | i | nt | 58.1 | 67.6
